Experimental data published in PubChem BioAssay AID686978 (National Center for Advancing Translational Sciences (NCATS), 2013).
Several values for one entry are separate records, joined by “and”; a condition that tells them apart may be missing. Equal entries are not always repeated. About 64,000 (15%) of roughly 420,000 compounds were called active. Another 27% or so got no clear call; they are omitted. The call rests on the fitted dose curve; in most records, active means well fitted inhibition curve with a large enough effect; inconclusive means small, poorly fitted or top-dose-only effect; inactive means flat fitted curve, though single readings scatter. The list is a sample of the results. Entries that show only a call come without a potency. Peptide text beside a SMILES is read from it.

assay: qHTS for Inhibitors of human tyrosyl-DNA phosphodiesterase 1 (TDP1): qHTS in cells in absence of CPT; details: DT40 Tdp1-/- hTDP1 cells, no CPT, ATP luminescence, 48 h; activity change, negative = growth inhibition: at 46.2 µM (top of the series); further: nearly all actives have a fitted effect of over 55% in size
In short: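 Cells were dispensed at 400 per well, compounds added by pin tool, plates incubated ≥48 hr at 37 °C, then CellTiter-Glo added for 30 min at room temperature before luminescence reading. Line: DT40 Tdp1-/- complemented with hTDP1; camptothecin omitted.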
Potency means the concentration at half of the fitted maximal effect.

| SMILES | Potency |
| --- | --- |
| Cc1c(C=O)c2ccccc2n1CC(=O)O | inactive |
| COc1ccccc1CNC(=O)COn1nnc2ccc(S(=O)(=O)N3CCOCC3)cc21 | inactive |
| CCOC(=O)CSc1nncc2ccc(OC)c(OC)c12 | inactive |
| Cc1ccc(S(=O)(=O)NC(=O)N2CCCN(Cc3ccc(F)cc3)CC2)cc1 | inactive |
| CCOC(=O)N1CCN(C(=O)C[C@@H]2C[C@@]3(C(=O)OC)CC(C)(C)CC=C3N(Cc3ccco3)C2=O)CC1 | 18.4 µM (active) |
| O=c1c2ccccc2c(-c2ccccc2)nn1-c1ccccn1 | inactive |
| O=C(CCCN1C(=O)/C(=C/c2ccccc2)SC1=S)Nc1ccc(O)cc1 | inactive |
| C[C@H](CO)N1C[C@H](C)[C@@H](CN(C)C(=O)NC2CCCCC2)Oc2ccc(NC(=O)c3ccncc3)cc2C1=O | inactive |
| Cc1ccc(CN2C(=O)SC(Nc3ccccc3)C2=O)cc1 (stereo not drawn) | inactive |
| O=C(CN1CCN(S(=O)(=O)c2ccc(Cl)s2)CC1)NCc1ccc(Cl)cc1 | inactive |
| Cn1c(=O)c(=O)n(C)c2cc(NC(=O)c3ccccc3Br)ccc21 | inactive |
| COc1ccc(Br)cc1/C=N/Nc1ccc(S(=O)(=O)Nc2ccccc2C(=O)O)cc1[N+](=O)[O-] | inactive |
| O=C(CC(n1cncn1)C(Cl)(Cl)Cl)c1ccc([N+](=O)[O-])cc1 (stereo not drawn) | 14.6 µM (active) |
| O=C(CSc1nc(-c2cccc(F)c2)[nH]c1-c1ccccc1)Nc1ccc2c(c1)OCO2 | 10.3 µM (active) |
| CCCCOc1ccc(C(=O)Nc2cccc(-c3nc4ccccc4o3)c2C)cc1 | inactive |
| Cc1cc(C)c(C(=O)CSc2nc(C)cc(=O)[nH]2)c(C)c1 | inactive |
| COc1cc(C(=O)NCC2(c3ccccc3)CCCC2)ccc1OC(C)C | 10.3 µM (active) |
| N#CC1(NC(=O)COc2ccc3oc4ccccc4c3c2)CCCCC1 | inactive |
| COc1ccc(-c2nc3cc(C)ccn3c2NC2CCCCC2)cc1SC1CCCCC1 | 20.9 µM (active) |
| Cc1cc(C(=O)COc2ccccc2[N+](=O)[O-])c(C)n1-c1cccc(S(=O)(=O)N2CCOCC2)c1 | 23.1 µM (active) |
| CCOC(=O)c1cc(-c2sc(NC(=O)c3ccccc3)nc2C)n(-c2ccc(Br)cc2)n1 | 25.9 µM (active) |
| CC(C)CN1CCC1(C)C(=O)Nc1ccc(OC(F)F)cc1 (stereo not drawn) | inactive |
| C=CCNC(=O)c1ccccc1SCc1c(C)noc1C | inactive |
| O=C(COc1ccc(Cl)cc1)NCCSc1ccccc1 | inactive |
| O=C(c1cc(-c2ccc(O)cc2)on1)N1CCCc2ccccc21 | inactive |

| SMILES | Potency |
| --- | --- |
| CCCOc1ccc(C(=O)C(CCC(CNCC)C(=O)c2ccc(OCCC)cc2)CNCC)cc1 (stereo not drawn) | 0.92 µM (active) |
| O=C(NCCS(=O)(=O)NCc1ccc(F)cc1)c1ccccc1 | inactive |
| O=C(NCc1cccs1)c1ccc(CS(=O)Cc2ccccc2Cl)o1 (stereo not drawn) | inactive |
| CC(C)[C@H](NC(=O)OCc1ccccc1)C(=O)OCc1ccccc1 | inactive |
| Cc1cc(=O)n2nc(N3CCCC(C(=O)NCCC4=CCCCC4)C3)sc2n1 (stereo not drawn) | inactive |
| CCn1c(/C=C/c2ccc([N+](=O)[O-])o2)nc2ccccc2c1=O | 2.59 µM (active) |
| C/C(Cn1nnc2ccccc21)=N\OC(=O)c1cc(F)c(F)cc1Cl | inactive |
| COc1ccc2nc(N3CCCC(O)C3)c(C#N)cc2c1 (stereo not drawn) | inactive |
| COc1cc(C2C(C(=O)Nc3ccccc3OC)=C(C)Nc3ncnn32)ccc1O (stereo not drawn) | inactive |
| Nc1scc[n+]1Cc1cccc2cccnc12 | inactive |
| COC(=O)c1ccc(/C=N/NC(=O)C(=O)N2CCCCCC2)cc1 | inactive |
| COc1ccccc1CNC(=O)Cn1cc2c(n1)CCCC2 | inactive |
| COc1ccc(-c2c3c(=O)n(C)c(=O)n(C)c3c3c(C)nc4ccccc4n23)cc1 | 20.6 µM (active) |
| COCCN1CCn2c(nc3cc(NS(C)(=O)=O)ccc32)C1 | inactive |
| O=C(Nc1ccccc1C(=O)O)c1cc(S(=O)(=O)N2CCCCC2)cs1 | inactive |
| CC(C)C[C@@H](NC(=O)[C@H]1CCCN1C(=O)Cc1ccccc1)C(N)=O (HELM PEPTIDE1{[O=C(Cc1ccccc1)[*:2]].[dP].[dL].[am]}$$$$V2.0) | inactive |
| COc1ccc2sc(-c3ccc(S(C)(=O)=O)cc3)c(-c3ccc(C(N)=O)cc3)c2c1 | inactive |
| COc1ccc(C(CCNCc2ccccc2F)c2ccc(F)cc2)cc1 (stereo not drawn) | 13 µM (active) |
| O=C(Oc1ccc(F)cc1)N1CCOCC1 | inactive |
| Cc1ccccc1N1CC(C(=O)Nc2ccc3c(c2)OCO3)CC1=O (stereo not drawn) | inactive |
| Cc1cccc2cc(C#N)c(N3CCCC3)nc12 | inactive |
| CCCn1nnc(NC(=O)COc2ccc(CC)cc2)n1 | inactive |
| CC(C)Cn1cc(-c2cncc3nccn23)cn1 | inactive |
| CSCCNC(=O)c1ccc2nc(Cc3ccccc3F)oc2c1 | inactive |
| Cc1ccc(C2=CSC3=NS(=O)(=O)CCN23)cc1C | inactive |

| SMILES | Potency |
| --- | --- |
| O=c1[nH]c(-c2ccccc2)c(-c2ccccc2)[nH]1 | inactive |
| CCOC(=O)CNC(=O)c1cc2c(=O)n3cccc(C)c3nc2s1 | inactive |
| CC(=O)OC1CCC2(O)CC1(C)CCC1C2CC1(C)C (stereo not drawn) | inactive |
| COCCNC(=O)Cn1cc(C(=O)c2cccs2)c2ccccc21 | inactive |
| O=C(Nc1ccn(Cc2ccccc2)n1)c1cccc(F)c1 | inactive |
| CCN(CC)CCN(C(=O)c1cc(Cl)sc1Cl)c1nc2cc3c(cc2s1)OCO3 | inactive |
| O=C(O)/C=C\C(=O)Nc1ccc(OCc2ccccc2)cc1 | inactive |
| CCOC(=O)c1oc2ccccc2c1NC(=O)c1cccs1 | inactive |
| CC(C)C1C(=O)N(Cc2cn(CCC3OCCO3)nn2)CCS(=O)(=O)N1Cc1ccc(-c2ccccc2C(F)(F)F)cc1 (stereo not drawn) | 25.9 µM (active) |
| CCOc1ccc2nc(N3CCCC(C(=O)Nc4cc(C)ccc4C)C3)sc2c1 (stereo not drawn) | 18.4 µM (active) |
| COc1ccc([N+](=O)[O-])cc1N(CC(=O)Nc1ccccc1C(=O)N1CCOCC1)S(C)(=O)=O | inactive |
| Cn1c(SCC(=O)N2CCCC2)nnc1-c1ccc2c(c1)OCO2 | inactive |
| CC(CO)N1CCS(=O)(=O)CC1 (stereo not drawn) | inactive |
| O=C(Cn1cc(C(=O)C2CC2)c2ccccc21)Nc1ccccc1Cl | inactive |
| O=C(O)c1ccccc1-c1ccccc1C(=O)NCCc1ccccc1 | inactive |
| O=C(CCC1CCCN(C(=O)c2ccc(F)c(F)c2)C1)N1CCN(c2ccccn2)CC1 (stereo not drawn) | 18.4 µM (active) |
| CC(C)Oc1ccc(C(=O)Nc2cc(=O)n(C)c(=O)n2C)cc1 | inactive |
| COc1cccc(-c2cccc(NC(=O)C3CCN(C4CCC4)CC3)c2)c1 | inactive |
| Cc1nonc1NC(=O)c1ccccc1Br | inactive |
| COc1ccc(NC(=O)COc2ccc(C(=O)OCC(=O)N(C)C3CCS(=O)(=O)C3)cc2OC)cc1 (stereo not drawn) | inactive |
| Cn1cccc1C(=O)Nc1nccs1 | inactive |
| CC(C)Cn1c(CN(Cc2ccccc2)Cc2ccccc2)nc2c1c(=O)n(C)c(=O)n2C | 14.6 µM (active) |
| CN(C)c1ccc(/C=C/c2sc3ccccc3[n+]2CCCCBr)cc1 | 0.316 µM (active) |
| O=C(NNC1=NCCC1)c1cccc(S(=O)(=O)N2CCCCC2)c1 | inactive |
| COc1cccc(C(NC(C)=O)c2nc(-c3ccccc3OC)cs2)c1 (stereo not drawn) | inactive |

| SMILES | Potency |
| --- | --- |
| O=C(CSc1nnc(-c2cnccn2)n1Cc1ccco1)c1ccc(Cl)c(Cl)c1 | inactive |
| CC(=O)Nc1ccc(NC(=O)CSc2ncnc3c2cnn3Cc2ccccc2)cc1 | inactive |
| COc1ccc(N(C(=O)c2snc(C(N)=O)c2N)C(C(=O)NC2CCCC2)c2ccco2)cc1OC (stereo not drawn) | inactive |
| O=C(NCCc1ccc2c(c1)OCCO2)c1cc2ccccc2o1 | 20.6 µM (active) |
| CCc1nonc1NC(=O)c1oc2ccc(Cl)cc2c1C | inactive |
| CCCN(c1ccc(C)cc1)c1nc(=O)c2cccnc2s1 | 18.4 µM (active) |
| CCN(CC(=O)Nc1c(F)cccc1F)C(=O)c1ccc(-c2ccc(C(C)=O)cc2)o1 | inactive |
| Cc1ccc(CNC(=O)CCCNC(=O)c2ccc(Cl)cc2)n1C | inactive |
| COc1ccccc1NC(=O)CCSc1nnc(-c2ccc(O)cc2)o1 | inactive |
| O=C(CNC(=O)COc1ccccc1)NCCc1ccccn1 | inactive |
| COc1ccc(OCCCC(=O)Oc2ccc(OC)cc2)cc1 | inactive |
| O=C(O)/C=C/c1ccc(OCCCF)cc1 | inactive |
| O=[N+]([O-])c1ccccc1S(=O)(=O)Nc1cccc2cccnc12 | 2 µM (active) and 2.59 µM (active) |
| COc1ccc(OC)c(CCNC(=O)CCCn2c(=O)c3cccn3c3cccnc32)c1 | 20.6 µM (active) |
| CCOC(=O)c1[nH]cnc1C(=O)Nc1ccccc1C | inactive |
| CCc1ccc(-c2nnn(Cc3nn[nH]n3)n2)cc1 | inactive |
| CCc1nn(CC(=O)N2CCN(c3cc(C)ccc3C)CC2)c(=O)c2cc3occc3n12 | inactive |
| CCCCCCn1c(=O)n2n(c1=O)C[C@]1(OC(=O)NCc3ccc(OC)c(OC)c3)CN(S(=O)(=O)c3ccc(C)cc3)C[C@]1(O)C2 | 20.6 µM (active) |
| CS(=O)(=O)N1CCC2(CC1)CN(c1ccncc1)C2 | inactive |
| COc1cc2nc(N3CCCN(C)CC3)nc(NC(C)C)c2cc1OC | 12.6 µM (active) |
| CC1CC(C)CN(C/C=C/c2ccccc2[N+](=O)[O-])C1 (stereo not drawn) | inactive |
| CC(=O)c1ccc(S(=O)(=O)Nc2ccc(C(=O)NCC(c3ccccc3)N(C)C)cc2)cc1 (stereo not drawn) | inactive |
| CCN(CC)Cc1nc2sc(C)c(C)c2c(=O)[nH]1 | inactive |
